An excerpt weighted towards active compounds, which were near 2.3% of everything screened.
HTT aggregate – inhibitors of mutant huntingtin aggregate formation in PC12 cells. PC12 HttQ103-GFP aggregates, Acumen cytometry, 40 h. Potency, µM (series often up to 46.1 µM), for inactives: at the top dose activity change, negative = inhibition, usual class: inhibitors. 220,000 tested, 1.1% active. AID 1688; note: potency is the fitted concentration of half-maximal effect; % is set by controls: 0 for no effect and ±100 for the full control effect; nearly all actives have a fitted effect of over 60% in size
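Using laser scanning cytometry, GFP-positive aggregates were counted after lysis of PC12 cells induced with 100 nM tebufenozide to express HTT exon 1 Q103–GFP. Compounds were tested in titration.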
HTT cytoprotect – Huntington cell model cytoprotection by ATP luminescence; AID 1471; PC12 HTT-Q103 induced, cytoprotection, ATP luminescence, 40 h; Potency, µM (titrated, usually from 56.4 µM), for inactives: cytoprotection (ATP increase), hits mostly activators; 230,000 tested, 0.14% active; note: potency is the fitted concentration of half-maximal effect; % of control where 0% means no effect; nearly all actives have a fitted effect of over 45% in size
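Compounds added alongside 100 nM tebufenozide, which induces toxic Q103 huntingtin exon 1-GFP in stable PC12 cells; surviving cells quantified by luminescent ATP measurement. Medium: phenol red-free DMEM, 5% equine and 5% calf serum.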
VDR inhibitor – vitamin D3 receptor (human) inhibition; VDR-SRC2-3 peptide fluorescence polarization, 2 h; P11473; AID 504847; Potency, µM, inactives show max response, negative = inhibition, hits mostly inhibitors; 400,000 tested, 0.93% active; note: potency is the fitted concentration of half-maximal effect; % is set by controls: 0 for no effect and ±100 for the full control effect
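Fluorescence polarization assay of small-molecule disruption of VDR binding to coregulator peptide SRC2-3. Compounds and controls pin-transferred, then read after 2 h incubation at ambient room temperature.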
GoLoco inh red – RGS12 GoLoco-Gai1 interaction inhibition; P63096; Gai1:RGS12 GoLoco peptide FP, rhodamine, 10 min; Potency, µM (titrated, usually from 61.6 µM), for the others: top-dose activity, negative = inhibition, hits mostly inhibitors; 230,000 tested, 0.44% active; AID 880; active = well fitted inhibition curve with a large enough effect, not every such curve was filed as active; inactive = no such curve, though single readings can be large or run the other way; note: potency is the fitted concentration of half-maximal effect; % is set by controls: 0 for no effect and ±100 for the full control effect; nearly all actives have a fitted effect of over 30% in size
Target sequence (P63096 whole entry, looked up): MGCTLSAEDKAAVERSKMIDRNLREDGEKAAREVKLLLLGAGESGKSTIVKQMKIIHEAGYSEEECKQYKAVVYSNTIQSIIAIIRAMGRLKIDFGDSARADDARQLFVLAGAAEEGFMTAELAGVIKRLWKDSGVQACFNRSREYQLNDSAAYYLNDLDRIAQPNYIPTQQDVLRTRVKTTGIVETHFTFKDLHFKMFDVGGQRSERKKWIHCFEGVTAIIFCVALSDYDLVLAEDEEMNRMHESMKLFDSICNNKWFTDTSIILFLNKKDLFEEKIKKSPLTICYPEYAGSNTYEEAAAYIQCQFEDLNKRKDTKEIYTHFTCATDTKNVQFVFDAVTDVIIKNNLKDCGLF
JMJD2E inh – JMJD2E (human) inhibition; JMJD2E catalytic domain, FDH-coupled NADH fluorescence (FDH is formaldehyde dehydrogenase); AID 2147; B2RXH2; Potency, µM (top dose mostly 57.1 µM), for the others: at the top dose activity change, negative = inhibition, most hits filed as inhibitors; 230,000 tested, 1.6% active; active = well fitted inhibition curve with a large enough effect, not every such curve was filed as active; inconclusive = small, poorly fitted or top-dose-only effect, or another doubt; inactive = no such curve, though single readings can be large or run the other way;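 note: potency is the fitted concentration of half-maximal effect; 0% = wells with enzyme and -100% = buffer wells without enzyme; nearly all actives have a fitted effect of over 50% in size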
Target sequence (B2RXH2 1-337 limits assumed): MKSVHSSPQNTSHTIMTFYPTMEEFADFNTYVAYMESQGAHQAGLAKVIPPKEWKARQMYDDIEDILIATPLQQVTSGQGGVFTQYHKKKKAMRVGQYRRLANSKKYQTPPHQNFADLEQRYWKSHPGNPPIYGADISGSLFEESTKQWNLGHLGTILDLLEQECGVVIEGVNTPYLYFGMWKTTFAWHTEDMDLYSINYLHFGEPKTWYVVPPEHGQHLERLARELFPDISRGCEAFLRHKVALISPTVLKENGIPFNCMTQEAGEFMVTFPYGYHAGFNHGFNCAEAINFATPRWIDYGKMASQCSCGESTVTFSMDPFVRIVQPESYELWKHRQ
FBPA coupling cs – inhibits coupling enzyme system, counter-screen for aldolase hits | coupling enzyme system counterscreen, AmpLite Red fluorescence | activity change, negative = inhibition, % at 58.2 µM, hits read low | 290,000 tested, 0.67% active; in the data active = activity change below about -30%; note: % is set by controls: 0 for no effect and ±100 for the full control effect
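Activity here indicates interference with the coupling reaction, not aldolase inhibition. Compounds at 57.5 uM final met coupling enzymes for 10 min at RT; substrate and AmpLite Red detection followed, with a 525/598 nm fluorescence read after 20 min.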
An asterisk follows results filed as active; ? = inconclusive; . = no result shown; ! = not confirmed by another sample; [ ] = dose if it differs, or a comment. Unless noted, calls come from the whole dose curve; as a rule, active = well fitted curve in the direction sought with a large enough effect; inconclusive = small, poorly fitted or top-dose-only effect, or another doubt; inactive = no such curve, though single readings can be large; an effect the other way counts as inactive or inconclusive.

SMILES	HTT aggregate	HTT cytoprotect	VDR inhibitor	GoLoco inh red	JMJD2E inh	FBPA coupling cs
COC(=O)[C@@]1(Cc2ccc(F)cc2)[C@@H]2[C@@H](CC(=O)[C@H]2CC(=O)C(=O)N(C)C)CN1C(=O)c1ccccc1	27.8%	?	3.0%	4.1%	15.8µM*!	2.5
O=[N+]([O-])c1cc(S(=O)(=O)NCCN2CCOCC2)ccc1Sc1nnnn1-c1ccccc1	4.47µM*	24.2%[10 µM]	-1.7%	-1.0%	6.1%	-18.5
CCOC(=O)c1c(NC(=O)c2cc(-c3ccccc3)on2)sc2c1CCCC2	.	.	14.8%	.	.	.
Cc1nn(-c2ccccn2)c2c1C(=O)C(Br)CC2 (stereo unspecified)	-11.7%	?	17.8µM*	-22.1%	-25.4%	-64.2*
O=C1C(Cl)=C(NC2CCc3ccccc32)C(=O)c2ncccc21 (stereo unspecified)	.	-92.3%	.	-7.3%	5.01µM*	-6.9
COc1ccccc1NC(=O)COC(=O)CCC(=O)c1cccs1	.	.	-4.7%	.	.	.
COc1ccc(-n2c(=O)c3ccccc3n(Cc3cccc(C)c3)c2=O)cc1	.	.	1.7%	.	.	.
O=[N+]([O-])c1ccc(S(=O)(=O)N2CCSC2c2ccco2)cc1 (stereo unspecified)	-3.6%[9.22 µM]	11.8%[10 µM]	79.4µM*	-1.5%	-1.2%	-8.4
Nc1ccc(Nc2ccccc2N)cc1	-10.1%	-20.7%[10 µM]	-1.5%	90.0%	?	-31.2*
COc1ccc(C2=C(C)C(N3CCC(C(=O)Nc4ccc(F)cc4C)CC3)=NS2(=O)=O)cc1	.	.	8.1%	.	.	.
CCOC(=O)c1sc2nc(NC(=O)C(C)(C)C)sc2c1C	35.5µM*	-78.5%	0.7%	3.8%	?	-0.6
O=C(/C=C/c1ccc2c(c1)OCO2)c1ccccn1	-35.9%[9.22 µM]	7.9%[10 µM]	79.4µM*	9.7%	?	-15.9
COCCn1c(=O)c(-c2cccs2)nc2cnc(Oc3cccc(Cl)c3)nc21	.	-44.2%	-0.3%	0.8%	.	-7.9
O=C(/C=C\c1ccc(-c2cccc([N+](=O)[O-])c2)o1)N1CCOCC1	1.1%[9.22 µM]	2.6%[10 µM]	-22.8%	-8.2%	15.8µM*	2.1
COc1ccc2cc(CNc3ccc(C)cc3)c(=O)n(CC(=O)Nc3ccc(C)cc3Cl)c2c1	.	.	11.5%	.	.	.
CCCc1nnc(NC(=O)CCC(=O)N2CCN(S(=O)(=O)c3ccc(C)cc3)CC2)s1	4.9%[9.22 µM]	-27.5%[10 µM]	3.2%	-13.6%	6.1%	7.9
CC(O)(c1ccccc1)c1ccc2ccccc2n1 (stereo unspecified)	.	.	-22.5%	.	.	.
COc1ccc(C(=O)Nc2ccc(N3CCCCCC3)cc2)cc1S(=O)(=O)N1CCOCC1	.	.	-15.0%	.	.	.
N#C/C(=C\c1cccs1)C(=O)NCc1ccccc1	1.7%	-0.8%[10 µM]	44.7µM*	-12.2%	1.3%	-1.7
CC(C)C[C@H](NC(=O)[C@H](CCCCN)NC(=O)CNC(=O)[C@H](CC(C)C)NC(=O)[C@@H](NC(=O)[C@@H]1CSSC[C@H](N)C(=O)N[C@@H](CO)C(=O)N[C@@H](CC(N)=O)C(=O)N[C@@H](CC(C)C)C(=O)N[C@@H](CO)C(=O)N[C@@H]([C@@H](C)O)C(=O)N1)C(C)C)C(=O)N[C@@H](CO)C(=O)N[C@@H](CCC(N)=O)C(=O)N[C@@H](CCC(=O)O)C(=O)N[C@@H](CC(C)C)C(=O)N[C@@H](Cc1cnc[nH]1)C(=O)N[C@@H](CCCCN)C(=O)N[C@@H](CC(C)C)C(=O)N[C@@H](CCC(N)=O)C(=O)N[C@H](C(=O)N[C@@H](Cc1ccc(O)cc1)C(=O)N1CCC[C@H]1C(=O)N[C@@H](CCCNC(=N)N)C(=O)N[C@H](C(=O)N[C@@H](CC(N)=O)C(=O)N[C@H](C(=O)NCC(=O)N[C@@H](CO)C(=O)NCC(=O)N[C@H](C(=O)N1CCC[C@H]1C(N)=O)[C@@H](C)O)[C@@H](C)O)[C@@H](C)O)[C@@H](C)O	.	.	-8.7%	.	.	3.3
CCc1ccc(/C=C/C(=O)C2C(=O)c3ccccc3C2=O)cc1	?	-102.4%	?	-4.0%	?	-10.6
COc1cccc(/C=N/Nc2snc(SC)c2C#N)c1O	11.2µM*	.	6.4%	7.4%	-24.5%	-0.1
COC(=O)[C@@]1(Cc2ccc(OC)cc2)[C@@H]2[C@@H](CC(=O)[C@H]2CC(=O)C(=O)N(C)C)CN1C(=O)c1ccccc1	?	?	-2.7%	4.3%	-12.5%	-0.6
O=C1C(NS(=O)(=O)c2ccc(Cl)cc2)=C(N2CCCCC2)C(=O)c2ccccc21	?	19.3%[10 µM]	-12.6%	5.8%	4.0%	-34.3*
OCCC1CN(Cc2c(O)ccc3ccccc23)CCN1CCc1ccccc1 (stereo unspecified)	-3.9%[9.22 µM]	-3.5%[10 µM]	?	-2.1%	?	-37.6*
SMILES	HTT aggregate	HTT cytoprotect	VDR inhibitor	GoLoco inh red	JMJD2E inh	FBPA coupling cs
CN(C)CCCNS(=O)(=O)c1ccc(Oc2ncc(C(F)(F)F)cc2Cl)cc1	22.4µM*	-2.8%[10 µM]	1.6%	-1.8%	5.9%	4.7
Cc1ccc2c(c1)Oc1ccc(NC(=O)CCl)cc1C(=O)N2	25.1µM*	-12.1%[10 µM]	-1.7%	6.8%	-1.6%	2.9
CC(C(=O)N(C)C1CCS(=O)(=O)C1)N1C(=O)/C(=C/c2ccc(F)cc2)SC1=S (stereo unspecified)	.	.	79.4µM*	.	.	.
CN(C)S(=O)(=O)c1cccc(C(=O)Nc2cc(S(=O)(=O)N3CCOCC3)ccc2O)c1	.	.	-5.5%	.	.	.
COC(=O)C/C=C\[C@@H](C)[C@@H](/C=N\O[C@@H](C)CN1CCCCc2nc(C)c(C)cc21)NS(=O)(=O)c1ccc(C)cc1	.	-13.7%[10 µM]	.	.	.	2.0
Clc1ccccc1-c1nc(NC2CCNCC2)c2ccccc2n1	.	-56.2%	39.8µM*	0.3%	.	-1.4
Cc1cc(=O)oc2c(C)c3occc3cc12	.	.	-18.9%	.	.	0.3
O=C(CC(=O)Nc1ccc(Cl)cc1)N/N=C\c1cccc(F)c1	.	.	-0.4%	.	.	1.3
CCOC(=O)C1=C(C)N=C2SC(C)C(=O)N2C1c1cccc(F)c1 (stereo unspecified)	4.6%	25.1µM*	0.5%	7.5%	-3.1%	-0.7
CC(=O)C1=C(C)NC2(O)c3ccccc3C(=O)C12O (stereo unspecified)	?	.	-18.2%	-2.4%	1.7%	-20.5
CNc1ncnc2c1ncn2[C@H]1C[C@H](OP(=O)(O)O)[C@H](COP(=O)(O)O)O1	.	6.0%	2.0%	4.0%	3.0%	1.2
N#Cc1c[nH]n2c(NC3CCCC3)c(-c3cccc(Br)c3)nc12	.	.	-2.4%	.	.	.
Cc1nn(-c2ccccc2)c(OC(=O)C(C)C)c1Sc1ccc(Cl)cc1	.	.	89.1µM*	.	.	.
NC(=O)c1ccc(N=Cc2ccc([N+](=O)[O-])s2)cc1	?	.	-29.3%	6.4%	22.4µM*	-30.6*
O=C(O)C[C@@H]1C(=O)O[C@@H]2C(COC(=O)c3cc(O)c(O)c(O)c3)O[C@@H](OC(=O)c3cc(O)c(O)c(O)c3)[C@@H](OC(=O)c3cc(O)c(O)c4c3[C@H]1[C@H](O)C(=O)O4)[C@H]2OC(=O)c1cc(O)c(O)c(O)c1 (stereo partly specified)	12.6%[9.22 µM]	-1.7%[10 µM]	.	-12.5%	0.708µM*	-22.7

Screening results from PubChem.
